# Measurements taken from the supplement of paper PMC11732987, “Enantioselective OTUD7B fragment discovery through chemoproteomics screening and high-throughput optimisation” (Communications Chemistry, 2025).
# Values without a mark were called inactive.
# Experiments:
# Experiment in all cases: log2 ratio of Biotin-Ahx-Ub-VS probe labelling (fragment/DMSO); higher = less target engagement (more negative = stronger competition), active = hit call of the paper (q ≤ 0.05, log2 ratio ≤ -1)
# Conditions in all cases: compound concentration: 200 uM; treatment time: 3 h
# [1] = target: T1, OTUD6B (UniProt Q8N6M0)
# T1 sequence (whole entry): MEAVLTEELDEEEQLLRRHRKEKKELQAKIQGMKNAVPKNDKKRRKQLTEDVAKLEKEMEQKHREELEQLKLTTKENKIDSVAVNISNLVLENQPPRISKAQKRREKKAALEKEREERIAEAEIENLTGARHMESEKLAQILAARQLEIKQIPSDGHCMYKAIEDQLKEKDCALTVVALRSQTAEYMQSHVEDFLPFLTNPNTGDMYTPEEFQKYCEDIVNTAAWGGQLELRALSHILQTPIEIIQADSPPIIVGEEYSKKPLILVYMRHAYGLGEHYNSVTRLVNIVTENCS
# Method in brief: (§1)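 Global-median-normalised Spectronaut label-free quantities were compared by unpaired t-test, and values are average log2 ratios of fragment over vehicle. Only proteins with ≥2 unique peptides were used. HEK293T lysate (495 µg per sample) was treated in triplicate with fragment at 200 µM or vehicle for 3 h and then with Biotin-Ahx-Ub-VS at 0.5 µM final for 1 h. Labelled DUBs were then NeutrAvidin-enriched, digested with LysC and trypsin, and run by diaPASEF LC-MS/MS.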
# [2] = target: T2, OTUD7B (UniProt Q6GQQ9)
# T2 sequence (whole entry): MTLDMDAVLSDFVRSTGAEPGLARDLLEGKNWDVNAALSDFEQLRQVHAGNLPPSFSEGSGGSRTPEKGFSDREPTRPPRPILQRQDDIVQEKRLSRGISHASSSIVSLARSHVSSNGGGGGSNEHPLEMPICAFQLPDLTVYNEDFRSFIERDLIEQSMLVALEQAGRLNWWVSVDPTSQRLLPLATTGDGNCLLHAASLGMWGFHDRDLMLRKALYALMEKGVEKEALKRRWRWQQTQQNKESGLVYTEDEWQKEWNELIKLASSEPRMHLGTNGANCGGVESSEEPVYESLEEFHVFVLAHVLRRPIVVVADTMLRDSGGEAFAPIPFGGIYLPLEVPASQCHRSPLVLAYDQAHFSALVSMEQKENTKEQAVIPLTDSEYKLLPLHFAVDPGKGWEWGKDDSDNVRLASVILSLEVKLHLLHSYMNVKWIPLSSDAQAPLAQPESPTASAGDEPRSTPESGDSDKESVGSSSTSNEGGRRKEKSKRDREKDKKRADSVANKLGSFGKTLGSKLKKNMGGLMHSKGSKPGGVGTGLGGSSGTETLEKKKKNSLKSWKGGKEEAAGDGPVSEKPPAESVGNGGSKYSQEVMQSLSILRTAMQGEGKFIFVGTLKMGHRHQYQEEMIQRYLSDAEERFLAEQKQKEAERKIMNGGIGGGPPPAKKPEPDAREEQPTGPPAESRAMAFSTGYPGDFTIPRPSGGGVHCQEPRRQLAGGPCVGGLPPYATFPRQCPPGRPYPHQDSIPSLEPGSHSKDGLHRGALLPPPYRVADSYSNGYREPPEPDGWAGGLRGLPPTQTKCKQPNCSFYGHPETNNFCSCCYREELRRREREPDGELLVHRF
# Method in brief: as §1
# [3] = target: PRPF8 (UniProt Q6P2Q9)
# Method in brief: as §1
# [4] = target: T3, PSMD7 (UniProt P51665)
# T3 sequence (whole entry): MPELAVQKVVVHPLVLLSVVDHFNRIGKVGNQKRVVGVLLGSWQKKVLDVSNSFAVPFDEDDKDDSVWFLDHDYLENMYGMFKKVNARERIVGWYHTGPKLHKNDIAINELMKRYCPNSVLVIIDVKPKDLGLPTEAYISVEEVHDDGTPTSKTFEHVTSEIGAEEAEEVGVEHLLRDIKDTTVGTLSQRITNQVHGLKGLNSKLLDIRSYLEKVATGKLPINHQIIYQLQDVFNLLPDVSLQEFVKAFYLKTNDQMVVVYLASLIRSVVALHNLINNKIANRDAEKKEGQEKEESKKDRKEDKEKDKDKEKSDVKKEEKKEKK
# Method in brief: as §1
# [5] = target: UCHL1 (UniProt P09936)
# Sequence of UCHL1 (P09936 whole entry, looked up): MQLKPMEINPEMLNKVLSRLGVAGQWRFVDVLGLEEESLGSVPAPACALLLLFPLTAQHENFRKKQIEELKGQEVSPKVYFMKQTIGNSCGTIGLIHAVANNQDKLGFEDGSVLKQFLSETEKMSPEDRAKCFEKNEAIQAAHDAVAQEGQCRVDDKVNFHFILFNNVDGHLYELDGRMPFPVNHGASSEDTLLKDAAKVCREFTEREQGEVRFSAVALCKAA
# Method in brief: as §1
# [6] = target: T4, UCHL3 (UniProt P15374)
# T4 sequence (whole entry): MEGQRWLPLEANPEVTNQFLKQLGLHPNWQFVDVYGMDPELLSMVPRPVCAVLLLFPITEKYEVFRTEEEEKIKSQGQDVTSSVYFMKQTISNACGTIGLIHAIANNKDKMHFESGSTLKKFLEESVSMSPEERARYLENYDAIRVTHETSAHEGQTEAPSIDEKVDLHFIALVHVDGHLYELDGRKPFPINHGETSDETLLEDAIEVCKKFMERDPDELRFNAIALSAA
# Method in brief: as §1
# [7] = target: T5, UCHL5 (UniProt Q9Y5K5)
# T5 sequence (whole entry): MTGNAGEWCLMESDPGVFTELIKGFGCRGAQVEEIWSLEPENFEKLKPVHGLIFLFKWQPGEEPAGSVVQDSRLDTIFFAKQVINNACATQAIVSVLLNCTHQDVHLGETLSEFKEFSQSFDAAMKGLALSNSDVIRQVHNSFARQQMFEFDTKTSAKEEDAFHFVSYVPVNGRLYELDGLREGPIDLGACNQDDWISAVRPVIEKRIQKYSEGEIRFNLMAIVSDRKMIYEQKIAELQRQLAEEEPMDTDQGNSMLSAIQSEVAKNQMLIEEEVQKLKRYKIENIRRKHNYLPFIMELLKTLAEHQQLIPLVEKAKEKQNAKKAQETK
# Method in brief: as §1
# [8] = target: USP10 (UniProt Q14694)
# Sequence of USP10 (Q14694 whole entry): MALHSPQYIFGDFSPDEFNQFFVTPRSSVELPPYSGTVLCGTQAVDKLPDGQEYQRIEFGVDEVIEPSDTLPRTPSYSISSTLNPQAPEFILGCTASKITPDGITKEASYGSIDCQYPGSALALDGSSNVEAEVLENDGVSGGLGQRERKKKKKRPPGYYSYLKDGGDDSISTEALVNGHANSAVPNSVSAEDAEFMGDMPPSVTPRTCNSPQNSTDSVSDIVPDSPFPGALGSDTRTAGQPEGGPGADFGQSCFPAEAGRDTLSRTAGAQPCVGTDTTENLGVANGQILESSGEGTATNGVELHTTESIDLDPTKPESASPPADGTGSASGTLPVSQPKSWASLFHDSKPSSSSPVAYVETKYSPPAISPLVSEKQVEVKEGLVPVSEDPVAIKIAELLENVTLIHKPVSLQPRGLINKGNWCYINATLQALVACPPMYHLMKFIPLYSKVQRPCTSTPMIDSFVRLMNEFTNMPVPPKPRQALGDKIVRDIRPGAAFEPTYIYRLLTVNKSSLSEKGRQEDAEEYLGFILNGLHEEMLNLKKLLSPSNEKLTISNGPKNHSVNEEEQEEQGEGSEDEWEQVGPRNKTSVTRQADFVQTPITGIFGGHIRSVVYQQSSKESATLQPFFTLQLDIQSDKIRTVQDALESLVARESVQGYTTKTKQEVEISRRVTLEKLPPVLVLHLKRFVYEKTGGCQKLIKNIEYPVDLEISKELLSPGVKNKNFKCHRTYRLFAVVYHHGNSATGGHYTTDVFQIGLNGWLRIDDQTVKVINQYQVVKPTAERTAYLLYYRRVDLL
# Method in brief: as §1
# [9] = target: T6, USP15 (UniProt Q9Y4E8)
# T6 sequence (whole entry): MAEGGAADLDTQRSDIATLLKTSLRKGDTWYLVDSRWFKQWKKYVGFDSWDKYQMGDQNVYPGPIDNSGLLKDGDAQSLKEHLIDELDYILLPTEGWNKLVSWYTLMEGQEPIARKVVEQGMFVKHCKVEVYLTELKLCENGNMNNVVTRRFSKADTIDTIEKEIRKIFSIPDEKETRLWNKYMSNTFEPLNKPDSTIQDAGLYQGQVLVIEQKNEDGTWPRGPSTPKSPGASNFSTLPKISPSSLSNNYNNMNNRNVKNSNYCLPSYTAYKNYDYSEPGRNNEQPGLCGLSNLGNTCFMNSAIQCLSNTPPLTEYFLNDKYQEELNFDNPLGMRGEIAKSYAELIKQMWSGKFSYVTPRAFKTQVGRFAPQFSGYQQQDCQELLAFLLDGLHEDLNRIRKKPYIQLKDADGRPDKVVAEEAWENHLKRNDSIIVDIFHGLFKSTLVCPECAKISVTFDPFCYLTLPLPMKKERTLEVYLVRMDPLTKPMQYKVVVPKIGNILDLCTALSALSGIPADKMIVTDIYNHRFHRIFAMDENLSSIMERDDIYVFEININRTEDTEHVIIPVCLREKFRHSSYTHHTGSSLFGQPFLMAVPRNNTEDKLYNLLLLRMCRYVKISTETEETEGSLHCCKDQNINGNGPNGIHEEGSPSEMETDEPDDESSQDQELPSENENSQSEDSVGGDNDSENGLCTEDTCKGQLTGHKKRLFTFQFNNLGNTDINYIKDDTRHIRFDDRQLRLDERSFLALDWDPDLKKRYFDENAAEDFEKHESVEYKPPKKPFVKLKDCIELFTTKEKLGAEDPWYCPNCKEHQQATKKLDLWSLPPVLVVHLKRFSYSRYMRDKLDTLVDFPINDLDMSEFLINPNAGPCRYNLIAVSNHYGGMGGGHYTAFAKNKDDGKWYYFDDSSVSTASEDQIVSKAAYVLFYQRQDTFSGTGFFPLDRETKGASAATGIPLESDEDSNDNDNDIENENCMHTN
# Method in brief: as §1
# [10] = target: USP16 (UniProt Q9Y5T5)
# Sequence of USP16 (Q9Y5T5 whole entry, looked up): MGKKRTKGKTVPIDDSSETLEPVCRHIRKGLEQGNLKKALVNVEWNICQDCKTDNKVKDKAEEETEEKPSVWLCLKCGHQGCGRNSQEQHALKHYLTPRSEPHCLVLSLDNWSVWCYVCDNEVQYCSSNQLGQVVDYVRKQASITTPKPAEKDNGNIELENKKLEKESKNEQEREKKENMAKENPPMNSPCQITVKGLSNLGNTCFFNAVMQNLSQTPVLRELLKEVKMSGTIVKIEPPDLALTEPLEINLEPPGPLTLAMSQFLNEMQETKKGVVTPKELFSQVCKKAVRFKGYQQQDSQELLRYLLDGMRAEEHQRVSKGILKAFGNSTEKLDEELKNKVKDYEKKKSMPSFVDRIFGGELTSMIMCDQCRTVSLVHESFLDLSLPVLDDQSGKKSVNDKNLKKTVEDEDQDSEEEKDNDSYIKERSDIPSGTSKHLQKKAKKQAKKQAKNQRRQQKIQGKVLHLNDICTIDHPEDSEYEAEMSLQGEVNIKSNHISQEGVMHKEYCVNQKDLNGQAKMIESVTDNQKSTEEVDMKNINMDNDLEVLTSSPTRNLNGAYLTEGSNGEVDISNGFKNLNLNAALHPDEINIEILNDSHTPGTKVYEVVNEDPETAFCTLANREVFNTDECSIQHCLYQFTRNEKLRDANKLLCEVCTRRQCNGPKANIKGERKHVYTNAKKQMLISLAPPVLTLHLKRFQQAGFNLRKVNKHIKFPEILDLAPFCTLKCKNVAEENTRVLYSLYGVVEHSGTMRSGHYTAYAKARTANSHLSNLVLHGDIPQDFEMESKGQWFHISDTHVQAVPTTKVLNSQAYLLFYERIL
# Method in brief: as §1
compound,measurement,setting,value
O=C(CCl)Nc1cc2c(cc1Cl)OCCCO2,log2 ratio of Biotin-Ahx-Ub-VS probe labelling,[1],-0.0697
same,log2 ratio of Biotin-Ahx-Ub-VS probe labelling,[2],-0.399
same,log2 ratio of Biotin-Ahx-Ub-VS probe labelling,[3],0.00677
same,log2 ratio of Biotin-Ahx-Ub-VS probe labelling,[4],-0.0387
same,log2 ratio of Biotin-Ahx-Ub-VS probe labelling,[5],-1.39 (active)
same,log2 ratio of Biotin-Ahx-Ub-VS probe labelling,[6],-0.323
same,log2 ratio of Biotin-Ahx-Ub-VS probe labelling,[7],-0.0527
same,log2 ratio of Biotin-Ahx-Ub-VS probe labelling,[8],-0.157
same,log2 ratio of Biotin-Ahx-Ub-VS probe labelling,[9],-0.172
same,log2 ratio of Biotin-Ahx-Ub-VS probe labelling,[10],-0.508
